Several values for one entry are separate records, joined by “and”; a condition that tells them apart may be missing. Equal values may be shown once. In all, about 190,000 compounds went through this assay and about 810 (0.43%) were called active. Only a selection was taken, and actives are over-represented in it overall. Unmarked numbers belong to inactive results. No stated cut-off is given here; in the data, active means inhibition above about 50%; inactive means the rest.

One may read the inhibition as the drop in the measured response relative to a control, in per cent.

Chain of Mannose-6-phosphate isomerase (Homo sapiens) (P34949 whole entry, looked up): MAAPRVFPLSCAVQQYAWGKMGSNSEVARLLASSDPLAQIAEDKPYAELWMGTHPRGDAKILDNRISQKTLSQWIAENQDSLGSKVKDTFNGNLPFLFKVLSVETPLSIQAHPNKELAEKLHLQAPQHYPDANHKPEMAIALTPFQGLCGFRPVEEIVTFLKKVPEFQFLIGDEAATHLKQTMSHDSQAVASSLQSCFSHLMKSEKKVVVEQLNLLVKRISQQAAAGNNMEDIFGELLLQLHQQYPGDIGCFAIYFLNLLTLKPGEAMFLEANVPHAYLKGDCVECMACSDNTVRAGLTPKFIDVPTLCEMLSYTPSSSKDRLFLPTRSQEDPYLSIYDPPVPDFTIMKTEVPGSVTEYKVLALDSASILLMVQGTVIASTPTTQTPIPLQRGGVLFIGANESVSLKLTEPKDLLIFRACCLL

This assay has as its target Mannose-6-phosphate isomerase (Homo sapiens) (UniProt P34949). The assay can be described thus: MPI enzyme activity inhibition – biochemical, fluorescence intensity, coupled assay, primary screen (AID 1209).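 Further: plate controls were DMSO vehicle for no effect and wells lacking substrate for full effect.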 The note with it: purified PMI enzyme, at 20 µM, stronger effect = higher value.
On to `COc1ccc(-c2csc(NC(=O)c3cc(=O)c4ccccc4o3)n2)cc1OC`, for which the inhibition is -9.2%. As for `CC1CCC(NC(=O)Cn2ncc3ccccc32)CC1` (centres undefined), the inhibition is 8.4%. Under `O=C1/C(=C\c2ccco2)SC(=S)N1c1ccccc1` stands 22.8%. On to `CC(C)C(C(=O)OCC(=O)c1cccc([N+](=O)[O-])c1)N1C(=O)[C@@H]2[C@H]3CC[C@H](C3)[C@@H]2C1=O` (some centres undefined), for which the inhibition was 21.3%.

In the case of `FC(F)(F)c1cc(-c2ccc(Cl)cc2)nc2ncnn12`, the inhibition was -7.2%.

Take `CC(=O)Oc1ccc2c(=O)c(N3C(=O)c4ccccc4C3=O)c(C)oc2c1C`: the inhibition was 14.5%. Under `CCN(CC)c1ccc(NC(=O)c2ccccc2Br)cc1S(=O)(=O)Nc1ccccc1OC` stands 63.9% (active). On to `COc1ccc(CCNC(=O)c2nnn(CC(=O)Nc3cccc(F)c3)c2N)cc1OC`, for which the inhibition is -0.3%. With `C=CC[n+]1ccc(/C=C2\C=Cc3cc(C)ccc3N2CC)c2ccccc21`, the inhibition is 64.5% (active). Under `CCCOc1ccc(CNC(=S)NCc2ccc(OC(C)C)cc2)cc1` stands 6.1%; under `CCC1S/C(=N/C(=O)NC2CCCCC2)NC1=O` (centres undefined), -8.6%. Under `O=c1cc(O)c2sc(Nc3ccc(F)c(Cl)c3)nc2[nH]1` stands 41.4%. Take `CCOc1ccccc1N(C(=O)c1ccco1)C(C(=O)NC1CCCC1)c1cccnc1` (centres undefined): the inhibition is 5.1%.

As to `Cc1nn(CC(=O)NCCc2ccccc2)c(C)c1[N+](=O)[O-]`, the inhibition is 2.6%. Under `CCOc1cccc(CNc2ccc(O)cc2)c1OCc1ccc(Cl)cc1Cl` stands 40.3%. Under `CCN(CC)c1ccc(/C=N/Nc2nc3ccccc3[nH]2)cc1` stands 53% (active). Regarding `CC(=O)Nc1ccc(S(=O)(=O)Nc2ccc(F)c([N+](=O)[O-])c2)cc1`, the inhibition was -2.3%. As for `c1ccc(-c2ccc(C3=Nn4c(Cn5nnc6ccccc65)nnc4SC3)cc2)cc1`, the inhibition is 50.3% (active). The figure for `CN=c1scc(C)n1/N=C/c1ccc(O)cc1O` is -4%; for `Cc1sc2c3ccsc3ccc2[n+]1C` it is -2.6%; for `COC(=O)c1ccc(C)c(NC(=O)CCc2ccc(OC)cc2)c1` it is 11.9%. Under `COc1cc(O)c(NC(C)=O)c2nonc12` stands 64.6% (active); under `Clc1ccccc1-c1nnc2sc(C3COc4ccccc4O3)nn12` (centres undefined), 50% (active). The figure for `CCOC(=O)Cc1cnc(N)s1` is 2.1%. Take `COc1cc2c(C#N)c(N3CCN(c4ccccc4OC)CC3)nc(N)c2c(N)n1`: the inhibition was 47.2%. The figure for `CCOc1cccc(OCCOCCOc2ccccc2C(C)=O)c1` is 4.1%; for `COc1cc(/C=C2\NC(=S)N(C)C2=O)ccc1O` it is -2.1%; for `O=C(Nc1ccc(S(=O)(=O)Nc2ncccn2)cc1)c1ccccc1NS(=O)(=O)c1ccc(F)cc1` it is 2.8%. Under `Nc1ccc(-n2cnc3cc([N+](=O)[O-])ccc32)cc1` stands 53.9% (active); under `COCCCNC(=O)CCC(=O)NNc1nc2ccccc2c2nc(C)nn12`, -1.5%. Consider `COc1cccc(N2CCN(Cc3ccsc3)CC2)c1`, for which the inhibition was -5.2%.

Turning to `COC(=O)C1=C(NC(=O)c2ccccc2C)CCS1`, the inhibition is -17.4%. Under `COc1ccc2ccccc2c1/C=N/NC(=O)c1sc(N)c(C#N)c1C` stands 12.9%; under `CSc1ccccc1NC(=O)c1cc(-c2cccnc2)nc2ccc(Br)cc12`, -3%; under `CC1CCCN(S(=O)(=O)c2ccccc2[N+](=O)[O-])C1` (centres undefined), 9.5%. Under `Cc1ccc(Cl)cc1N1CCN(C(=O)CN2C(=O)c3cccc4cccc2c34)CC1` stands 12.6%. The figure for `Cc1cccc(C(=O)Nc2ncc(CN3CCOCC3)s2)c1` is 4.7%; for `CCCn1nnnc1NC(=O)c1ccc(C)cc1Cl` it is 54.4% (active); for `COc1ccc(OC)c(NC(=O)CN2C(=O)C3(OCCCO3)c3ccccc32)c1` it is 11%.

As to `N#CCCN1CCN(C(=S)c2ccc(-c3ccc(Cl)cc3)o2)CC1`, the inhibition was 25.7%. The figure for `COc1cccc(C(=O)/C=C/c2ccc(N3CCCCC3)c([N+](=O)[O-])c2)c1` is 14.3%; for `Oc1cccc(NC(=S)Nc2cccnc2)c1` it is 14.8%.

For `O=C(Cn1cnc2ccccc2c1=O)NCCC(=O)Nc1ccc2c(c1)OCO2`, the inhibition is -1.6%. The figure for `CN(C)c1cc(N/N=C/c2ccc(Cl)cc2)nc(N(C)C)n1` is 67.4% (active); for `CCOC(=O)N1CCN(C(=O)Cn2ccc3c(OC)cccc3c2=O)CC1` it is 3.2%; for `COc1ccc(-c2c(C)n([O-])c3c([n+]2=O)CCC3)cc1OC` it is 8%.

Turning to `CCC(C(=O)NC1CCCCC1)N(Cc1cccs1)C(=O)c1snc(C(N)=O)c1N` (centres undefined), the inhibition was 3.9%.

Take `COC(=O)C1Sc2[nH]c(=O)sc2C2c3ccccc3OC(=O)C12` (centres undefined): the inhibition was 10.6%. Turning to `Cn1c(=O)c2c(nc(NC3CCCCC3)n2CC(=O)C23CC4CC(CC(C4)C2)C3)n(C)c1=O`, the inhibition is 1.2%. As to `CC(=O)c1c(C)nc(-c2ccc(OCC(=O)Nc3ccccc3)cc2)n1O`, the inhibition was -7.9%. The figure for `NCCc1ccc(O)c(O)c1` is 64.5% (active); for `c1cnc2c(c1)ccc1cccnc12` it is 5.7% and 24.3%.

Take `COC(=O)c1ccc(Sc2ccc(Cl)cc2)c(N)c1`: the inhibition is 9.3%.

Consider `CC(C)=C1C2CCC1C1C(=O)N(c3nccs3)C(=O)C21` (centres undefined), for which the inhibition is -3.3%. The figure for `Oc1ccc(Br)cc1C=Nc1ccc2c3c(cccc13)CC2` is 38.4%; for `O=c1c2ccccc2sn1-c1cc(S(=O)(=O)N2CCOCC2)ccc1N1CCCC1` it is 92.7% (active); for `CC1CCCN(C(=S)SCC(=O)O)C1` (centres undefined) it is 0.8%.

Regarding `CCc1cccc(C)c1NC(=S)NCC1CCN(c2ccc(OC)cc2)C1` (centres undefined), the inhibition is 55% (active).

As to `O=C(NNC(=O)c1cc(OCC(F)(F)F)ccc1OCC(F)(F)F)c1ccc(Cl)c(Cl)c1`, the inhibition is 16.5%. For the molecule `Cc1ccc(O)c(CNc2cccc3cccnc23)c1`, the inhibition is 34.8%.

As for `COC(=O)c1cc(OC)nc2c1c(=O)n(C)c(=O)n2C`, the inhibition was -3.1%. The figure for `Cc1cc(C)c(C#N)c(SCc2[nH]nc3c2C(c2ccc(F)cc2)C(C#N)=C(N)O3)n1` (centres undefined) is 12.8%; for `COc1ccc(C(=O)c2cnc(/N=C/N(C)C)s2)cc1` it is 14.2%. Turning to `O=S(=O)(Nc1cc(Sc2cccc3cccnc23)c(O)c2ccccc12)c1ccc(F)cc1`, the inhibition is 2.1%. The figure for `Cc1nc2ccccc2n1CC(=O)OCC(=O)NCc1ccccc1` is -3%; for `CCC(=O)Nc1ccc(OCc2nc3ccccc3s2)cc1` it is 25%; for `COC(=O)c1ccc(CN(C)S(=O)(=O)c2ccc(C)cc2)o1` it is -1.6%. In the case of `C(=N\N1CCN(Cc2ccccc2)CC1)/c1cccnc1`, the inhibition was 9.3%.

Consider `Fc1ccc(COc2ccc(/C=N/n3cnnc3)cc2)cc1`, for which the inhibition was -3.3%.

Take `NC1=NC(=Nc2ccc(Cl)cc2)c2ccccc21`: the inhibition is -3.6%.

Take `Cc1ccc(S(=O)(=O)N2CCCCC2)cc1NC(=O)Nc1ccc(Cl)cc1Cl`: the inhibition is 13.8%. Under `Cc1ccc(Nc2c(F)c(F)c(F)c(F)c2C(=O)O)cc1` stands -24%; under `CCOC(=O)CSc1nc2sccc2c(=O)[nH]1`, 2.3%; under `Cc1nn(-c2ccccn2)c2c1-c1nc(N)ncc1CC2`, 4.1%. On to `Oc1ccc(CN2CCN(c3ccccc3)CC2)c2cccnc12`, for which the inhibition is 35.3%.

Take `C/C=C(\C)C(=O)NCCN1C2=NC[C@H](C(C)C)N2C[C@H]1Cc1ccc(O)cc1`: the inhibition was 1.5%.

On to `COc1ccc(NC(=S)Nn2cnnc2)cc1OC`, for which the inhibition is 61.2% (active). As to `CCN1CCN(S(=O)(=O)Cc2ccccc2)CC1`, the inhibition was -0.2%. Under `CCOc1ccccc1C1CC(=O)NC(SCC(=O)Nc2nccs2)=C1C#N` (centres undefined) stands -8.2%; under `Cc1cccc(C)c1NC(=O)CSc1nnc([C@H](C)NC(=O)OC(C)(C)C)o1`, -1.6%; under `COc1ccc2c(C)c(Cc3ccccc3)c(=O)oc2c1OC`, 0.7%. For `CCOC(=O)c1nn(-c2ccccc2)c(=O)c2c(N)scc12`, the inhibition is 36.2%.

With `CN(Cc1cccnc1)C(=O)CNC(=O)c1ccc(Cl)cc1Cl`, the inhibition was -2.4%. Take `COCCn1c(Cc2ccccc2)nnc1SCC(=O)Nc1cc(C)on1`: the inhibition was 3.8%. The figure for `CC1CCc2c(sc(NC(=O)COC(=O)c3ccc(O)cc3)c2C#N)C1` (centres undefined) is 2.3%; for `Cc1oc2c(c1C(=O)c1ccc(Cl)cc1)C(=O)C(=O)c1ccccc1-2` it is 63.9% (active); for `COc1ccc(Cl)cc1-n1c(N)c(C(N)=O)sc1=S` it is 22.6%.

Consider `CN(C)c1ncccc1-c1nc2ccccc2s1`, for which the inhibition was -2.6%. As to `c1ccc(N2CCN(c3c4c(nc5ncnn35)CCC4)CC2)cc1`, the inhibition was 68.8% (active). Consider `O=c1[nH]c(=S)[nH]c2sccc12`, for which the inhibition is -13.4%.

With `O=C(CN1C(=O)c2ccccc2C1=O)Nc1cccc(S(=O)(=O)Nc2ccccc2Cl)c1`, the inhibition is 12.3%. Under `O=c1sc2ccccc2c(=O)n1Cc1ccccc1F` stands 89.5% (active); under `CC(C)c1ccc(NC(=O)C2CC(=O)N=C(N)S2)cc1` (centres undefined), 7.7%; under `COc1cc(-c2nnc(SCc3cc(=O)oc4cc(C)ccc34)o2)cc(OC)c1OC`, 12.5%.
